FLuc inh = Photinus pyralis luciferase inhibition. P08659. purified P. pyralis luciferase, luminescence, biochemical. Potency, µM (top dose mostly 115 µM), most hits filed as inhibitors. 2.5% of 76,000 active; also: nearly all actives have a fitted effect of over 65% in size
Target sequence (P08659 whole entry, looked up): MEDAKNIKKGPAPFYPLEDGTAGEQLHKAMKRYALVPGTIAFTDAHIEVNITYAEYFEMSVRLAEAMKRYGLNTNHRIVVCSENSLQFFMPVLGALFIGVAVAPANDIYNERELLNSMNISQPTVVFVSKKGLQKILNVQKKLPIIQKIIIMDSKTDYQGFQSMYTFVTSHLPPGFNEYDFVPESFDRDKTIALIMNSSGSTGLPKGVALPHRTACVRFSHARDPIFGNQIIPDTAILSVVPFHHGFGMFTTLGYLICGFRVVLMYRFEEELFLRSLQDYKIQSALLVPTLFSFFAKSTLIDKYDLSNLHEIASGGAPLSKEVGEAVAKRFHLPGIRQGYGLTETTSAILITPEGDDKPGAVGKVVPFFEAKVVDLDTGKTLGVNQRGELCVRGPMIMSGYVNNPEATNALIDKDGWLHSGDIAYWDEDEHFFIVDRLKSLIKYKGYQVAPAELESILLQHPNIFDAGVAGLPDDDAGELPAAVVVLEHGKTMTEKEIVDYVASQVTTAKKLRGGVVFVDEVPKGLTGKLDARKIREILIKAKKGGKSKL
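Biochemical qHTS: compound (6-point titration) added to 10uM D-luciferin plus 10uM ATP in Tris acetate pH 7.5 buffer with Mg, Tween-20 and BSA, then purified enzyme at 10nM; light output imaged.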
HEK cytotox = kills HEK 293 cells | HEK 293 viability, ATP luminescence (CellTiter-Glo), 48-72 h | Potency, µM (top dose mostly 115 µM), without a hit: top-dose activity change, negative = cytotoxicity, hits mostly inhibitors | 6.6% of 94,000 active | AID 1345083; also: nearly all actives have a fitted effect of over 60% in size
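Cytotoxicity was scored by loss of ATP-coupled luminescence (CellTiter-Glo) in HEK 293 cells. Compound treatment ran 48 or 72 hr at 37 degree Celsius, 5% CO2, 95% humidity.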
NIH3T3 tox = NIH 3T3 cell cytotoxicity. NIH 3T3 viability, CellTiter-Glo ATP luminescence, 48-72 h. Potency, µM (doses to about 96.7 µM), for inactives: top-dose activity change, negative = cytotoxicity, usual class: inhibitors. 4.3% of 94,000 active. AID 1345082; also: nearly all actives have a fitted effect of over 55% in size
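NIH 3T3 cells at 400 cells/well received 23 nL of compound by pintool and were incubated 48 or 72 h at 37 °C. Viability was read as ATP-coupled CellTiter-Glo luminescence.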
hNpr1 antagonist = human Npr1 receptor antagonism; HEK293 hNpr1 GloSensor cGMP, ANP-stimulated luminescence; 1.6% of 76,000 active; P16066; Potency, µM (series often up to 46.3 µM), inactives show top-dose activity change, negative = inhibition, most hits filed as inhibitors; calls by dose curve; also: nearly all actives have a fitted effect of over 60% in size
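Compound pre-incubated 30 min at room temperature on GloSensor-loaded HEK293 cells stably carrying hNpr1 and the pGS-40F cGMP biosensor. Stimulation uses hNppA at 0.1 nM final; luminescence is taken at baseline and 20 min post-agonist.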
Starred values were filed as active, the others as inactive; i = inactive; ? = inconclusive; . = not tested or not shown; [ ] = dose if it differs, or a comment. In the library only some 11% were active in any assay of this set; here they are far more common. Unless noted, calls follow the shape of the dose curve; as a rule, active = well fitted curve in the direction sought with a large enough effect; inconclusive = small, poorly fitted or top-dose-only effect, or another doubt; inactive = no such curve, though single readings can be large; an effect the other way counts as inactive or inconclusive. % is scaled to controls: 0 for no effect and ±100 for the full control effect; potency is read from the fitted curve at half-maximal effect.

SMILES	FLuc inh	HEK cytotox	NIH3T3 tox	hNpr1 antagonist
COc1ccc(CC(=O)NC2CCCc3c2[nH]c2ccc(F)cc32)cc1OC (stereo not drawn)	i	?	?	?
COc1ccc(-c2noc(-c3cccn3CC(=O)NCc3ccc(F)cc3)n2)cc1F	i	-17%	1%	0%
CC(C)NC(=O)c1nc(-c2cccc(F)c2)c2cnccn12	i	-3%[172 µM]	-26%[138 µM]	-6%[70.6 µM]
Cc1nc2c(c(-c3ccc(O)cc3)n1)CN(Cc1ccccc1OC(F)(F)F)CC2	i	?	?	-6%
COc1ccc(CNC(=O)C2CN(C(C)C)C(=O)N2)cc1 (stereo not drawn)	.	0%[172 µM]	-21%[138 µM]	.
CN1CCN(c2ccc3ncc(Nc4ccc(F)cc4)n3n2)CC1	i	112µM*	100µM*	1%[70.6 µM]
COc1ccc(S(=O)(=O)N2CCOC[C@H](Oc3ccccc3)C2)cc1	i	63µM*	?	-9%[70.6 µM]
COc1ccc(CC2CCOC3(CCN(C(=O)Nc4ccccc4F)CC3)C2)cc1 (stereo not drawn)	i	?	?	?
O=C(c1ccccc1)N1Cc2ccccc2CC2(CCCCN2CC2CCNC2)C1 (stereo not drawn)	.	79µM*	?	.
O=C(NCC(F)(F)F)c1cc(-c2cc(Cl)cc(Cl)c2)c2cccn2n1	.	40µM*	?	.
CCc1cccc2c(C(CC(=O)N3CCC(C)CC3)c3cccc(C)c3)c[nH]c12 (stereo not drawn)	i	35µM*	?	3%
COC(=O)[C@@H]1Cc2c([nH]c3ccccc23)[C@H]2C[C@@H](NCCNC(C)=O)C[C@@H](c3ccc(C(F)(F)F)cc3)N21	i	25µM*	20µM*	-9%
COc1cc(OC)cc(C(=O)NCCn2ccn3nc(-c4cccc(OC)c4)cc3c2=O)c1	18µM*	-24%	-24%	-16%
Cn1ncc2c(C(=O)NCC(F)F)cc(-c3ccc(Cl)cc3Cl)nc21	.	3%	?	.
CC1(C)[C@H](Cc2cc(COc3ccccc3)on2)C[C@@H]1NC1CCOCC1	i	?	?	4%[70.6 µM]
COc1ccc(C(=O)NC2CCN(Cc3ccc(-c4cc(F)ccc4OC)cc3)C2)cc1 (stereo not drawn)	.	22µM*	18µM*	.
COc1ccccc1N1CCN(C[C@@H]2C=C(C)[C@H](Cc3nnc(-c4cncn4C)o3)C[C@H]2C(C)C)CC1	i	13µM*	35µM*	-14%
FC(F)(F)Oc1ccc(CNC2(Cc3cc(-c4ccccn4)on3)COC2)cc1	i	?	-22%[138 µM]	-2%[70.6 µM]
CCOc1ccccc1NC(=O)Cn1ccn2nc(-c3ccccc3)c(CO)c2c1=O	i	?	?	-16%
CCn1nc(C)c(CCN(C)C(=O)C2CCN(c3cnn(Cc4ccccc4)c(=O)c3)C2)c1C (stereo not drawn)	.	?	-31%	.
COc1cccc(-c2ccc(C(=O)NCCNC(=O)c3ccc4c(c3)OCO4)cc2)c1	.	79µM*	-27%	.
O=C(NCCc1ccc(Cl)cc1)c1ccc2nnc(Cc3ccc(Cl)cc3)n2c1	.	28µM*	28µM*	.
N#Cc1ccc(CN2CCn3c(nn(-c4ccc(F)cc4F)c3=O)C2)cc1	i	?	-24%	-1%
O=C(NCc1ccccn1)c1nc2sccn2c1-c1cccnc1	.	i	-8%[138 µM]	.
OC(c1ccccc1)c1nc(Nc2ccc3c(c2)OCO3)n[nH]1 (stereo not drawn)	i	-28%[172 µM]	?	-23%[70.6 µM]
SMILES	FLuc inh	HEK cytotox	NIH3T3 tox	hNpr1 antagonist
O=C(Cc1cccc(Cl)c1)N1CCC(C(=O)N2CCC(c3nc4ncccc4[nH]3)CC2)C1 (stereo not drawn)	.	-21%	-27%	.
COc1ccc(Cl)cc1S(=O)(=O)N1CCC2(CCCNC2)C1 (stereo not drawn)	i	?	-12%	7%
Cc1nnc(-c2cc(-c3cnn(C)c3)ccn2)n1-c1ccccc1	i	?	89µM*	3%[70.6 µM]
Cc1nc(-c2ccc(Cl)cc2)n(Cc2ccc(F)cc2F)c(=O)c1CCO	i	35µM*	?	1%
CNC(=O)c1c(C)nc2cnccn12	.	i	1%[174 µM]	.
CC(C)(C)C(=O)Nc1nc2c(s1)C[C@@H]1[C@](C)(CO)[C@H](O)CC[C@@]1(C)[C@@H]2CC(=O)NC1CCCC1	i	-21%	-26%	0%
